Cav3 T inh – blocks human Cav3.2 T-type calcium channel; Cav3.2-expressing cells, Fluo-4 calcium fluorescence FDSS; stronger effect = lower value; B-score at 10 µM; actives 4% (n = 100,000); AID 449739;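 active = single-dose well whose peak fluorescence ratio is a statistical outlier from its plate by either plate-standardised score or position-corrected B-score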
Ec RNAP inh – Escherichia coli RNA polymerase inhibition; P0A8V2; E. coli RNA polymerase, fluorescence transcription assay; inhibition, %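 (tested at 10 µM)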; actives 0.2% (n = 62,000); in the data active = inhibition above about 20%;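 note: 0% = enzyme without compound and 100% = no enzyme blank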
Pyk2 oligo antag – Pyk2 (human) oligomerization antagonism; Q293 cells, Pyk2 FERM NanoBiT luminescence; stronger effect = lower value; AID 1347419; Q14289; actives 0.83% (n = 99,000); z-score (the deposit names both 25 µM and 10 µM);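 active = Z-score of -3 or lower, scaled per plate to the spread of control and sample wells; inactive = z-score above -3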;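 note: negative z-score means lost luminescence so less FERM oligomerization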
Mac1 fbg inh – CD11b/CD18-fibrinogen binding inhibition; AID 1497; actives 0.54% (n = 93,000); K562 CD11b/CD18 adhesion to fibrinogen, ATPlite luminescence; Mn2+ added to activate the integrin; P05107+P11215; inhibition, % at 10 µM;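 active = primary inhibition of 50% or more at 10 µM, then 40% or more on retest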
Mac1 fbg enh – CD11b/CD18-fibrinogen binding enhancement; K562 CD11b/CD18 adhesion to fibrinogen, ATPlite luminescence; activation, % at 10 µM; actives 0.07% (n = 93,000);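 active = 10 µM primary screen giving 50% or more activity, confirmed by 40% or more on retest at that dose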
Starred values were filed as active, the others as inactive; . = no result given. In the library only some 4.2% were active in any assay of this set; here they are far more common.

SMILES | Cav3 T inh | Ec RNAP inh | Pyk2 oligo antag | Mac1 fbg inh | Mac1 fbg enh
C=CCn1c(CSc2nc3ccccc3s2)nnc1SCC(=O)NCc1cccnc1 | 0.79 | . | 0.31 | . | .
COc1ccccc1N1CCN(CC(O)COc2cccc3ccccc23)CC1 (configuration not stated) | -4.5* | 9 | . | . | .
CCCCNC(=O)C(C#N)c1nc2ccccc2nc1N1CCN(c2ccccc2F)CC1 (configuration not stated) | -7.5* | -2 | -1.4 | . | .
CCOC(=O)c1c(C)n(CC(O)c2ccccc2)c2ccc(O)cc12 (configuration not stated) | -0.91 | . | -3* | -8 | -1
COc1ccc(N(CC(=O)Nc2ccccc2C(=O)NCCc2ccccc2)S(C)(=O)=O)cc1OC | 0.058 | . | -0.68 | 3 | 6
CCOc1ccc(NC2c3ccccc3C(=O)N2Cc2ccco2)cc1 (configuration not stated) | -4.7* | 2 | . | 30 | -2
O=C(Oc1cc2oc(=O)c3c(c2cc1Cl)CCCC3)c1cccs1 | . | . | . | 53* | -1
COc1ccc(C2c3c(-c4ccccc4O)n[nH]c3C(=O)N2CCc2ccc(OC)c(OC)c2)cc1 (configuration not stated) | 0.67 | 0 | -3.5* | 9 | 10
CC(C)COC(=O)C(C#N)c1nc2ccccc2nc1N1CCN(Cc2ccccc2)CC1 (configuration not stated) | -4* | -8 | -1.3 | 4 | 12
COc1ccc(C2C(C#N)=C(N)Oc3c2c(C)nn3-c2ccccc2)cc1Cn1nc(C)c([N+](=O)[O-])c1C (configuration not stated) | 0.39 | . | -1.3 | 11 | 51*
O=C(CN(C(=O)CNC(=O)c1ccco1)c1ccc(Cl)c(Cl)c1)NC1CCCCC1 | -4.3* | 4 | -0.64 | -2 | 0
COc1ccc2nc(Nc3nc(C)c(CCC(C)C)c(=O)[nH]3)nc(C)c2c1 | -5.4* | 3 | -1.3 | -5 | 95
COc1ccc(-n2c(Cc3cccn3C)nnc2SCC(=O)NC2CCCCC2)cc1 | -1.7 | -6 | . | -4 | 2
Cc1c(NC(=O)/C=C/c2cn(-c3ccccc3)nc2-c2ccccc2)c(=O)n(-c2ccccc2)n1C | -4.5* | . | -3 | -17 | -6
Cc1cc(SCC(=O)c2cccs2)nc2ccccc12 | . | . | . | 19 | 2
O=C(CN(c1ccc(F)cc1)S(=O)(=O)c1ccc2c(c1)OCCO2)Nc1ccccc1 | -0.53 | . | -2.6 | -12 | -2
O=C(CN1CCC(C(O)(c2ccccc2)c2ccccc2)CC1)Nc1cc(Cl)ccc1Cl | -0.12 | . | 0.17 | . | .
Cc1onc(-c2ccccc2)c1C(=O)Nc1cc(C(F)(F)F)ccc1N1CCOCC1 | -5.9* | 10 | 0.1 | 17 | -8
CCOC(=O)c1nn(-c2ccccc2F)c(-c2ccccc2)c1C(=O)c1ccccc1 | -4.4* | . | -4* | . | .
O=C(Nc1ccon1)C(Sc1ccccc1)c1ccccc1 (configuration not stated) | -4.2* | -1 | -1.1 | -1 | -1
Cc1ccccc1CSCCNC(=O)CN(c1ccc2c(c1)OCO2)S(C)(=O)=O | -4.3* | 7 | 1.6 | -2 | -2
N#C/C(=C\c1ccc(Oc2ccc(C(F)(F)F)cc2[N+](=O)[O-])cc1)c1nc2ccccc2[nH]1 | -0.63 | . | 0.36 | 3 | 82*
O=C(CSc1nc2ccsc2c(=O)n1Cc1ccc(C(=O)O)cc1)NCC1CCCO1 (configuration not stated) | . | . | 0.28 | . | .
Cc1ccc(NC(=O)c2c(Cl)n(C)c3ccccc23)cc1 | . | . | 0.61 | 35 | 8
COc1ccc(S(=O)(=O)Nc2cc(C(C)C)c(O)cc2C)cc1 | -4.8* | 5 | -2.4 | 8 | 1
SMILES | Cav3 T inh | Ec RNAP inh | Pyk2 oligo antag | Mac1 fbg inh | Mac1 fbg enh
C=CCn1c(CSc2nc3ccccc3s2)nnc1SCC(=O)NCc1ccccc1 | -4.3* | . | 0.85 | 3 | -4
COCC(=O)Nc1cccc(C(F)(F)F)c1 | 0.011 | . | 0.43 | -5 | -4
O=C(CSc1nnc(-c2cccnc2)n1Cc1ccco1)NCc1ccc2c(c1)OCO2 | 0.35 | 3 | 0.27 | -22 | -4
COc1ccccc1Cn1c(-c2ccccc2OC)nc2ccccc21 | -6.4* | . | -2.6 | 5 | -4
CN1/C(=C\C(=O)c2ccco2)c2ccccc2CC1(C)C | -0.16 | 5 | -0.12 | 1 | -1
O=C1CC(SC(=Nc2ccccc2)Nc2ccccc2)C(=O)N1c1cccc2ccccc12 (configuration not stated) | 0.0022 | . | -3* | . | .
CC(=O)Nc1cccc(NC(=O)CSc2nnc(Cc3cccn3C)n2-c2ccc(C)cc2)c1 | -3.7 | 0 | 0.45 | 11 | -2
O=C(Oc1ccccc1Cl)c1ccc(-n2cncn2)nc1 | 1.2 | . | 0.03 | . | .
O=C(Nc1nc2n(n1)C(c1ccc(Cl)cc1)CC(c1ccc(Cl)cc1)N2)c1ccco1 (configuration not stated) | -5.3* | 7 | . | -25 | 2
O=C(Nc1cccc(Cl)c1)N1CCN(C/C=C/c2ccccc2)CC1 | -6* | . | -0.1 | 19 | 0
COc1cc(OC)c(C(=O)Nc2cccc(C(C)=O)c2)cc1OC | -0.53 | . | 0.33 | -44 | 5
O=S(=O)(Nc1ncn[nH]1)c1ccc(Cl)cc1 | . | . | . | 15 | -3
CCCCN(C)C(=O)C1CCN(Cc2ccc(OCc3ccccc3)cc2)CC1 | -3.6* | . | 1 | . | .
C/C=C/C(=O)OCC(=O)Nc1cc(-c2cc(C)c(C)cc2C)nn1-c1ccccc1 | . | . | . | 8 | -3
O=C(NCC1c2ccccc2CCN1C(=O)CN1C(=O)c2ccccc2C1=O)C1CCCCC1 (configuration not stated) | 1 | . | 0.92 | -1 | -3
CCCCCn1nc(-c2ccccc2)c2nc3ccccc3nc21 | -7.3* | . | 0.46 | . | .
COc1ccc(C2CC(c3ccccc3)Nc3nc(NC(=O)c4cccs4)nn32)cc1 (configuration not stated) | -1.8 | 10 | -3.5* | 30 | -1
CC(C)Cc1cc(C(=O)N2N=C(C(F)F)CC2(O)C(F)F)c2ccccc2n1 (configuration not stated) | -7* | . | -1.4 | . | .
CCC(C)C(NC(=O)OCc1ccccc1)C(=O)OCN1C(=O)c2ccccc2C1=O (configuration not stated) | -5.1* | . | 0.95 | . | .
CCOC(=O)C(NC(=O)NCc1ccccc1OC)(OCC)C(F)(F)F (configuration not stated) | . | . | . | 1 | 0
Cc1cc(C)c(NC(=O)COC(=O)CCc2ccc(S(=O)(=O)N3CCCCC3)cc2)c(C)c1 | . | . | . | -19 | 6
CCOc1ccccc1N1CCN(C(=O)c2ccc3[nH]c4c(c3c2)CCCC4)CC1 | . | . | . | 2 | 0
CCc1ccccc1NC(=O)C1C(c2ccccc2)C1(Cl)Cl (configuration not stated) | -7.6* | . | -2.1 | . | .
O=C(Nc1ccccc1Cl)c1cccc(NS(=O)(=O)c2ccccc2)c1 | -1.7 | . | . | 9 | -4
Cc1ccc(Nc2nc(Cl)nc(N(C)C#N)n2)cc1 | 4* | . | 1.3 | . | .
CC1(OC(=O)CCc2ccccc2)C(=O)C=C2C=C(c3ccc(C#N)cc3)N(CCc3c[nH]c4ccccc34)C=C2C1=O (configuration not stated) | 0.69 | . | . | . | .
